Test results as given in the supplement of paper PMC4894684.
Structures can show the parent of a compound that is named as a salt. ± gives the standard deviation of the averaged measurements.

Tested on: Toxoplasma gondii RH (in HFF)
Experiment: parasite growth relative to the screen mean (all compounds = 100%); higher = less inhibition of parasite growth
Conditions: 5 µM; 72 h; oxygen 21 %
Procedure, shortened: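 Confluent human foreskin fibroblasts in 96-well plates received library compounds by pin transfer at 5 µM final, taken from 10 mM DMSO stocks. Within 2 h the cells were infected with RH β-Gal–GFP Toxoplasma at MOI 1:5 and cultured 72 h at 21% O2. A CPRG β-Gal assay read against in-plate standard curves gave parasite number, and growth is stated relative to the screen mean, where all compounds = 100%, averaged across two screens.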

Going from `CCCCC[C@H](O)/C=C/[C@H]1[C@H](O)CC(=O)[C@@H]1CCCCCCC(=O)O` [Alprostadil] to `CCCCCCCCCCCCCCCC(=O)C(F)(F)F`, the parasite growth falls from 140 ± 6% to 108 ± 7.6%.

`Cc1ccc(OCC(O)C(C)NC(C)C)c2c1CCC2` (centres undefined) [ICI-118,551 hydrochloride] and `COc1ccc(C(=O)Nc2sc3c(c2C(N)=O)CCCC3)cc1OC` are within error of each other in parasite growth: 92.9 ± 14% for the first, 112 ± 5.8% for the second.

`O=[N+]([O-])c1cc(Cl)ccc1S(=O)(=O)N1CCN(Cc2ccccc2)CC1` and `O=C(O)COCCN1CCN(C(c2ccccc2)c2ccc(Cl)cc2)CC1` (centres undefined) [Cetirizine dihydrochloride] are within error of each other in parasite growth: 130 ± 24% for the first, 136 ± 34% for the second.

`Cc1c(C(=O)N(C)C2CCCCC2)sc2nc3ccc(N)cc3n12` and `Cc1c(C(=O)NC2CCCCC2)sc2nc3ccc(N)cc3n12` are within error of each other in parasite growth: 185 ± 31% for the first, 183 ± 33% for the second.

First: CCCCCCNC(=O)Nc1ccc(S(=O)(=O)Nc2ccc(CCNC[C@H](O)COc3ccc(O)cc3)cc2)cc1
Second: CCCCCCCCc1ccc(-c2ccc(C(=O)O)cc2)cc1
The parasite growth of the first is higher: 170 ± 26% for the first, 111 ± 17% for the second.

Going from `OCC(CO)N[C@H]1C[C@](O)(CO)[C@@H](O)[C@H](O)[C@H]1O` [Voglibose] to `CC[C@H](C)C(=O)O[C@H]1CCC=C2C=C[C@H](C)[C@H](CC[C@@H]3C[C@@H](O)CC(=O)O3)[C@H]21` [Mevastatin], the parasite growth rises from 68.07 ± 0.24% to 109 ± 3.3%.

Going from `CC(C)n1nnc2cc(C(=O)O)ccc21` to `CCC(NC(C)C)C(O)c1ccc(O)c2[nH]c(=O)ccc12` (centres undefined) [Procaterol hydrochloride], the parasite growth rises from 81.9 ± 22% to 132 ± 21%.

`N#C/C(=C\c1ccc(O)c(O)c1)C(=O)NCCCCc1ccccc1` and `N#C/C(=C\c1ccc(O)c(O)c1)C(=O)NCc1ccccc1` are within error of each other in parasite growth: 155 ± 18% for the first, 148 ± 13% for the second.

`O=c1c(-c2ccc(O)cc2)coc2cc(O)ccc12` [Daidzein] and `O=c1cc(N2CCNCC2)oc2c(-c3ccccc3)cccc12` are within error of each other in parasite growth: 77.8 ± 43% for the first, 150 ± 30% for the second.

First: O=c1[nH]c2cc(C(F)(F)F)c(N3CCOCC3)cc2n(CP(=O)(O)O)c1=O
Second: O=c1cc(N2CCOCC2)oc2c1ccc1ccccc12
The parasite growth of the first is higher: 118 ± 4% for the first, 89.2 ± 2.4% for the second.

`Clc1cccc2c1CN(C1=NCCN1)C2` and `O=S(=O)(c1cccc2c(Cl)cccc12)N1CCCNCC1` [ML 9 hydrochloride] are within error of each other in parasite growth: 92.2 ± 25% for the first, 122 ± 19% for the second.

Compared with `Brc1c(NC2=NCCN2)ccc2nccnc12` [UK 14,304 tartrate], `Cc1ccc(NC2=CC(=O)c3sc(C)nc3C2=O)cc1` [Ryuvidine] is lower in parasite growth: 101 ± 27% for the first, less than 0% for the second.

First: C[C@H](NC(=O)c1sccc1OCc1ccc(Cl)cc1)c1ccccc1
Second: CNCC[C@@H](Oc1ccccc1C)c1ccccc1 [Tomoxetine hydrochloride]
The parasite growth of the first is lower: 38.7 ± 22% for the first, 85.9 ± 8.6% for the second.

`O=C(/C=C/c1ccccc1)NC(NC(=S)Nc1cccc2cccnc12)C(Cl)(Cl)Cl` (centres undefined) [Salubrinal] and `Cc1cccc(C#Cc2ccccc2)n1` [MPEP hydrochloride] are within error of each other in parasite growth: 86.2 ± 17% for the first, 101 ± 37% for the second.

Going from `CC(C)(CO)Cc1cc(C(C)(C)C)c(O)c(C(C)(C)C)c1` to `CN1c2cc3c(cc2N=C(c2ccc(C(=O)O)cc2)c2ccccc21)C(C)(C)CCC3(C)C`, the parasite growth falls from 192 ± 11% to 61.4 ± 34%.

`CCCC(=O)Nc1ncnc2c1ncn2[C@@H]1O[C@@H]2COP(=O)(O)O[C@H]2[C@H]1OC(=O)CCC` [Dibutyryl-cAMP, sodium salt] and `COc1ccc(Cl)cc1C(=O)NCCc1ccc(S(=O)(=O)NC(=O)NC2CCCCC2)cc1` [Glibenclamide] are within error of each other in parasite growth: 125 ± 23% for the first, 96.4 ± 24% for the second.

First: O=C(NCCCCN1CCN(c2cccc(Cl)c2Cl)CC1)c1ccc2c(c1)Cc1ccccc1-2
Second: COc1cc(OC)c(C(=O)CCCCN2CCC3(CC2)NC(=O)NC3=O)cc1NS(=O)(=O)c1ccc(C(F)(F)F)cc1
The parasite growth of the first is lower: 92.71 ± 0.75% for the first, 109 ± 11% for the second.

Compared with `Cn1cccc1/C=C1\C(=O)NC(=O)c2ccccc21`, `Cc1ccc2c(=O)c3ccccc3n(CCCN)c2c1C` is lower in parasite growth: 121 ± 6.4% for the first, less than 0% for the second.

Going from `O=C(O)c1ccc(-c2ccc3cc(O)c(C45CC6CC(CC(C6)C4)C5)cc3c2)cc1` to `O=C(Nc1ccccc1)N[C@@H]1C[C@@H](C(=O)O)Nc2cc(Cl)cc(Cl)c21`, the parasite growth falls from 146 ± 18% to 104 ± 3.9%.

`O=C(NCC1CCCCN1)c1cc(OCC(F)(F)F)ccc1OCC(F)(F)F` (centres undefined) [Flecainide acetate] gave a parasite growth of 130 ± 7.9%.
